What all share (conditions): concentration: 1 μM, replicates: in singlicate; n = 1
Assay [1] has as its system BUB1.
In assay [2] the test system is CAMK1B.
Assay [3] has as its system CAMK1D.
The subject of assay [4] is CAMK1G.
Assay [5] relates to CAMK1.
Assay [6] relates to CAMK2A.
For assay [7], the system named is CAMK2B.
Assay [8] concerns CAMK2D.
Assay [9] has as its system CAMK2G.
For assay [10], the system named is CAMK4.
For assay [11], the system named is CAMKK1.
Assay [12] has as its system CAMKK2.
For assay [13], the system named is CASK.
Assay [14] deals with T1, CDC2L1.
T1 construct: gene CDK11B

Assay [15] relates to CDC2L2.
The subject of assay [16] is T2, CDC2L5.
T2 construct: gene CDK13

The subject of assay [17] is T3, CDK11.
T3 construct: gene CDK19

Assay [18] relates to CDK2.
In assay [19] the test system is CDK3.
The subject of assay [20] is CDK4-cyclinD1.

Results on ten compounds are retold here after publication PMC5540273 (PLoS ONE, 2017).
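Also: KINOMEscan kinase panel screen.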

In the case of `O=C(NCCNc1ccnc(Nc2ccc(F)cc2)n1)c1cc2ccccc2s1` [GSK1379874], the “%Inh” value came out at 49% in assay [1]; 0% in assay [2]; 1% in assay [3]; 0% in assay [4]; 1% in assay [5]; 0% in assay [6]. Moreover, the “%Inh” value amounted to 0% in [7]; 7% in assay [8]; 18% in [9]; 0% in assay [10]; 5% in assay [11]; 0% in [12]. The “%Inh” value was 1% in [13]; 0% in assay [14]; 8% in [15]; 0% in assay [16]; 0% in [17]; 0% in assay [18]. Besides, the “%Inh” value in assay [19] and in assay [20] was 0% each time.

For the compound `Cc1c(Cn2c(C)nn3c(=O)cc(N4CCOC(C)C4)nc23)cccc1C(F)(F)F` (centres unmarked) [GSK2344444], the “%Inh” value is reported as 0% in assay [1]; 10% in assay [2]; 9% in assay [3]; 0% in assay [4]; 0% in [5]; 0% in assay [6]. Moreover, the “%Inh” value is 0% in assay [7]; 0% in assay [8]; 10% in [9]; 0% in assay [10]; 0% in [11]; 0% in assay [12]. Besides, the “%Inh” value in [13], in assay [14], in assay [15], in assay [16], in assay [17] and in assay [18] was 0% throughout. Besides, the results for the “%Inh” value in [19] and in assay [20] were 4% and 0%, respectively.

Regarding `O=C(NCCCN1CCOCC1)c1cccc(Nc2nccc(Nc3ccc(Oc4ccccc4)cc3)n2)c1` [GW663929], the “%Inh” value was determined as 28% in assay [1]; 37% in assay [2]; 33% in assay [3]; 0% in assay [4]; 55% in assay [5]; 3% in [6]. Moreover, the “%Inh” value in assay [7] came out at 6%; in assay [8], 2%; in assay [9], 0%; in [10], 0%; in assay [11], 0%; in [12] it was 7%. For the same compound, the “%Inh” value turned out to be 7% in assay [13]; 10% in assay [14]; 26% in assay [15]; 0% in assay [16]; 15% in assay [17]; 0% in assay [18]. Further, the “%Inh” value in assay [19] is reported as 0%; in assay [20], 6%.

For `COc1ccc(Nc2nccc(N3CCC(NC(=O)Nc4cc(C)ccc4C)C3)n2)cc1` (centres unmarked) [GSK1379741], the “%Inh” value is recorded as 33% in assay [1]; 13% in assay [2]; 0% in [3]; 0% in [4]; 0% in [5]; 0% in [6]. Further, the “%Inh” value in assay [7], in [8], in assay [9], in [10], in assay [11] and in [12] was 0% throughout. In addition, the “%Inh” value is reported as 3% in assay [13]; 0% in assay [14]; 0% in [15]; 0% in assay [16]; 70% in assay [17]; 0% in assay [18]. Besides, the results for the “%Inh” value in assay [19] and in [20] were 7% and 0%, respectively.

As to `Cl.Nc1ncnc2occ(-c3ccc(NC(=O)Nc4cc(C(F)(F)F)ccc4F)cc3)c12` [SB-707548], the “%Inh” value in [1] was 17%; in assay [2], 36%; in assay [3], 23%; in assay [4], 0%; in assay [5] it was 22%; in [6], 0%. Also, the “%Inh” value in assay [7] amounted to 0%; in assay [8] it was 0%; in [9], 25%; in [10], 32%; in assay [11], 9%; in [12], 25%. Besides, the “%Inh” value was 5% in assay [13]; 25% in [14]; 49% in [15]; 97.4% in assay [16]; 100% in assay [17]; 80% in assay [18]. The “%Inh” value stood at 89% in assay [19] and 3% in [20].

`CN(C(=O)c1ccc(-c2cc(-c3c[nH]nc3-c3ccccn3)ccn2)cc1)C1CCOCC1` [GW810083]: the “%Inh” value turned out to be 0% in [1]; 41% in assay [2]; 20% in assay [3]; 0% in assay [4]; 0% in [5]; 0% in assay [6]. Further, the “%Inh” value was determined as 0% in assay [7]; 0% in [8]; 17% in assay [9]; 20% in assay [10]; 12% in assay [11]; 25% in [12]. Further, the “%Inh” value came out at 0% in assay [13]; 0% in [14]; 0% in assay [15]; 11% in assay [16]; 52% in assay [17]; 0% in assay [18]. Further, the “%Inh” value in assay [19] stood at 0%; in assay [20] it was 31%.

For `CNc1ncnc2[nH]ncc12` [SKF-18355], the “%Inh” value was 20% in assay [1]; 0% in assay [2]; 0% in assay [3]; 0% in assay [4]; 0% in assay [5]; 0% in [6]. In addition, the “%Inh” value in assay [7], in [8], in assay [9], in [10], in assay [11] and in assay [12] was 0% each time. Further, the “%Inh” value in assay [13] worked out at 22%; in [14], 0%; in [15], 0%; in assay [16] it was 0%; in assay [17], 0%; in [18], 0%. Also, the “%Inh” value is 12% in assay [19] and 0% in [20].

With `O=C(Nc1cccc(-c2nn3ncccc3c2-c2ccnc(Nc3cccc(C(F)(F)F)c3)n2)c1)c1c(F)cccc1F` [GSK299495], the “%Inh” value was 80% in assay [1]; 30% in assay [2]; 21% in assay [3]; 9% in assay [4]; 32% in [5]; 100% in assay [6]. The “%Inh” value in assay [7] is reported as 100%; in [8] it was 19%; in assay [9] it was 11%; in assay [10], 0%; in [11], 0%; in [12], 8%. Also, the “%Inh” value is given as 13% in [13]; 0% in assay [14]; 19% in [15]; 0% in [16]; 15% in [17]; 0% in [18]. In addition, the “%Inh” value in assay [19] turned out to be 3%; in assay [20], 0%.

`NS(=O)(=O)CCc1cccc(Nc2nccc(-c3c(-c4cccc(NC(=O)c5c(F)cccc5F)c4)nn4ccccc34)n2)c1` [GSK336735]: the “%Inh” value in assay [1] stood at 77%; in assay [2], 0%; in assay [3], 29%; in [4], 0%; in [5] it was 53%; in assay [6], 0%. For the same compound, the “%Inh” value in assay [7] came out at 0%; in assay [8], 4%; in assay [9], 14%; in assay [10] it was 0%; in assay [11], 0%; in assay [12], 8%. Also, the “%Inh” value is given as 7% in assay [13]; 11% in assay [14]; 35% in assay [15]; 0% in assay [16]; 14% in assay [17]; 0% in assay [18]. Besides, the “%Inh” value in assay [19] is on record as 21%; in assay [20] it was 0%.

`Fc1ccc(-c2nn3c(OCC(F)(F)F)cccc3c2-c2ccncc2)cc1` [GW514784]: the “%Inh” value in [1] is 99%; in assay [2], 0%; in assay [3] it was 7%; in assay [4], 0%; in assay [5], 0%; in assay [6], 0%. For the same compound, the “%Inh” value is 0% in assay [7]; 0% in assay [8]; 22% in [9]; 0% in [10]; 8% in assay [11]; 9% in assay [12]. The “%Inh” value in [13] amounted to 7%; in assay [14] it was 0%; in [15] it was 11%; in assay [16], 0%; in [17], 3%; in assay [18] it was 0%. Moreover, the “%Inh” value was found to be 0% in assay [19] and 46% in assay [20].
